# Screens deposited in PubChem BioAssay by National Center for Advancing Translational Sciences (NCATS).
# PI5P4K alpha inh: blocks human PI5P4K alpha kinase activity; P48426; PI5P4Kalpha enzyme, ADP-Glo luminescence, 60 min; stronger effect = lower value; max response, %; 1.2% of 330,000 active; AID 652105; active = max response of -50% or lower; inconclusive = between -30% and -50%; inactive = -30% or higher; also: value at the top dose of about 77 µM
#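 Compounds were pin-transferred onto PI5P4Kalpha and substrate in HEPES pH 7.4 buffer with EGTA, CHAPS and 5% DMSO. ATP (5 microM final) started the reaction, which ran 60 minutes at room temperature before ADP-Glo detection.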
# PLK1 PBD block: inhibitors of human PLK1 polo-box domain binding. 2.8% of 360,000 active. Potency, µM, most hits filed as inhibitors. AID 720504. Plk1 PBD binding of FITC phosphopeptide, fluorescence polarization. P53350; also: series mostly up to about 57 µM; nearly all actives have a fitted effect of over 65% in size
# Target sequence (P53350 whole entry, looked up, the tested form may be a part): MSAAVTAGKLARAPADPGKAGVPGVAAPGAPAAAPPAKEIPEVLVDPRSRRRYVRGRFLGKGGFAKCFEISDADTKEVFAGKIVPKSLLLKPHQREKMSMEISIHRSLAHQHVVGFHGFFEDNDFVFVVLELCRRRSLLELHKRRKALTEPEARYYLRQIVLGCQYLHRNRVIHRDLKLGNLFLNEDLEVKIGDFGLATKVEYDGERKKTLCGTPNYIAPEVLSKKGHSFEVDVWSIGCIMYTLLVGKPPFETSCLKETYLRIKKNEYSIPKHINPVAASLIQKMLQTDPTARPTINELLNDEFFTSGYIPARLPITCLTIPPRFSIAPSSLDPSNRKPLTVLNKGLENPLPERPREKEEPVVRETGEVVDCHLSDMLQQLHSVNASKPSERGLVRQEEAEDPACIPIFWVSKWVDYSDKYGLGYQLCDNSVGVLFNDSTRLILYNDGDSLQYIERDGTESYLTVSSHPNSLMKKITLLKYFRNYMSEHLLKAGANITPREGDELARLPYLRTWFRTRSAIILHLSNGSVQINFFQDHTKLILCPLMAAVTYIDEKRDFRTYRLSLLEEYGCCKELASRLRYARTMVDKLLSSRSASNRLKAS
# BAZ2B inh: blocks human BAZ2B; Q9UIF8; AlphaScreen BAZ2B-H3K14Ac peptide displacement; Potency, µM (titrated, usually from 114 µM), hits mostly inhibitors; 4.4% of 360,000 active; also: nearly all actives have a fitted effect of over 60% in size
#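 In this displacement format the biotinylated H3(5-23) peptide acetylated at Lys14 serves as ligand at 50 nM, with BAZ2B at 50 nM in PBS pH 7.4 containing 0.01% Tween-20. Donor and acceptor beads are 10 ug/mL final.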
# G9a block: G9a (human) methyltransferase inhibition. AID 504332. Q96KQ7. 8.8% of 350,000 active. G9a H3K9 monomethylation, AlphaScreen, 2 h. Potency, µM (highest dose often 102 µM), hits mostly inhibitors; also: nearly all actives have a fitted effect of over 75% in size
#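 Compounds were preincubated with 20 nM G9a for 15 min, after which biotinylated H3K9 peptide (500 nM) and SAM (20 uM) started a 2 h room-temperature reaction. Monomethylated product was quantified by antibody-based AlphaScreen chemiluminescence.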
# HP1b chromo inh: inhibitors of HP1-beta chromodomain binding to methylated histone tails | AlphaScreen HP1-beta / biotin-H3K9me3 peptide binding | Potency, µM (doses to about 114 µM), hits mostly inhibitors | 0.56% of 390,000 active | AID 540317; also: nearly all actives have a fitted effect of over 70% in size
#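 AlphaScreen: HP1-beta (50 nM) preformed 30 min with biotin-H3(1-18)K9me3 peptide (50 nM) in PBS pH 7.4, 0.01% Tween-20. Compound added for 30 min at RT, then streptavidin donor/nickel chelate acceptor beads (10 ug/mL) for 30 min.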
# JMJD2A Tudor inh: blocks the human JMJD2A Tudor domain. O75164. AlphaScreen JMJD2A-Tudor / H3K4me3 peptide binding. Potency, µM (top dose mostly 114 µM), most hits filed as inhibitors. 4.4% of 390,000 active; also: nearly all actives have a fitted effect of over 50% in size
# Numbers stand for hits; 0 = inactive; ? = inconclusive; - = not tested or not shown; ! = a repeat was not active; [ ] = another dose, or the depositor's remark. In the library only some 12% were active in any assay of this set; here they are far more common. Unless noted, calls follow the shape of the dose curve; as a rule, active = well fitted curve in the direction sought with a large enough effect; inconclusive = small, poorly fitted or top-dose-only effect, or another doubt; inactive = no such curve, though single readings can be large; an effect the other way counts as inactive or inconclusive.
SMILES,PI5P4K alpha inh,PLK1 PBD block,BAZ2B inh,G9a block,HP1b chromo inh,JMJD2A Tudor inh
CCc1nc2ccc(C(=O)NCCOc3ccc(OC)cc3)cn2c1N(C=O)Cc1ccc(OC)cc1,0,0,-,-,-,-
CCOCCCNc1nc2c(S(=O)(=O)c3ccc(CC)cc3)nnn2c2ccc(Cl)cc12,-,-,0,0,0,0
Cc1cc(C(=O)COC(=O)Cc2n[nH]c(=O)c3ccccc23)c(C)n1-c1ccc2c(c1)OCCO2,0,0,0,50µM,0,0
COc1ccc(NC(=O)N2CC[C@@]3(CCCN(C(=O)c4ccncc4)C3)C2)cc1,-,-,-,0[12.7 µM],-,-
Cc1oc(C(C)(C)C)cc1C(=O)N1CCCC1C(=O)O (stereo not drawn),0,0,0,0,0,100µM
Cc1ccc(NC(=O)Cn2cc(S(=O)(=O)Cc3ccc(F)cc3)c3ccccc32)cc1Cl,-,-,50.1µM,0,0,56.2µM
Cc1cc(=O)oc2cc(OCC(=O)Nc3nnc(C(C)C)s3)ccc12,0,0,0,44.7µM,0,0
CC(=O)N1c2nc(C(C)C)nn2C2(CCCCC2)[C@@H]2CCCC[C@@H]21,-,-,0,0,0,0
COc1cc(C2NC(=O)NC(c3ccccc3)=C2C(C)=O)cc([N+](=O)[O-])c1O (stereo not drawn),0,0,0,0[0.501 µM],0,0
COc1ccc2c(CC(=O)N3CCN(S(=O)(=O)c4cccs4)CC3)coc2c1,0,0,0,0,0,0
Cc1ccc(N(CC(=O)NC(C)C)C(=O)CCC(=O)Nc2ccccn2)c(C)c1,0,0,-,-,-,-
Cc1ccc(N(C)S(=O)(=O)c2ccc3[nH]c4c(c3c2)CCCC4)cc1,-,-,?,?,0,?
O=[N+]([O-])c1c(NCCCO)cc(N2CCCCCC2)c2nonc12,0,0,0,?,0,0
CC(=O)Nc1ccc(C(=O)CSc2nnc(Cn3nnc4ccccc43)n2C)cc1,-,0,0,79µM,0,56µM
CCC(=O)Nc1nc2ccccc2n1CCN1CCOCC1,0,0,-,?,0,3.16µM
Cc1cc(N2CCN(c3ccccc3)CC2)n2cc(-c3ccccc3)nc2n1,0,0,45µM,0[12.7 µM],0,?
CCC(C)NC(=O)CN1C(=O)NC2NC(=O)NC21 (stereo not drawn),0,?,0,0,0,0[11.4 µM]
O=S(=O)(c1ccc(Cl)cc1)N1CCN(Cc2ccc(O)c3ncccc23)CC1,0,0,32µM,0,0,56µM
O=C(NCc1nnnn1-c1ccc(F)cc1)C(=O)c1c[nH]c2ccccc12,0,0,-,-,-,-
COc1ccc(-c2c(C)nn3c(N4CCN(c5ccccc5)CC4)cc(C)nc23)cc1OC,-,-,0,0,0,0
Cc1ccc(S(=O)(=O)CCC(=O)Nc2ccc3nc(C)sc3c2)cc1,0,0,0,?,0,0
COc1cccc(Cn2c(C)c(CNCc3cccc(C)c3)c(C(=O)O)c2C)c1,-,-,?,?,0,0
Nc1cccc(C(=O)OCC(=O)Nc2cccc3c2C(=O)c2ccccc2C3=O)c1,0,?,0,0,0,0
COc1ccc(CNC(=O)Cc2c(C)c3cc4c(C)coc4c(C)c3oc2=O)cc1OC,-,-,0,0,0,0
COc1ccc(CNC(=O)c2c([S-])n(-c3ccc(C)cc3)c3cccc[n+]23)cc1,0,?,-,4µM,0,3.2µM
SMILES,PI5P4K alpha inh,PLK1 PBD block,BAZ2B inh,G9a block,HP1b chromo inh,JMJD2A Tudor inh
COc1ccc(-c2nn(-c3ccccc3)cc2C(=O)NC(=S)NNC(=O)c2ccncc2)cc1,0,0,0,31.6µM,?,?
O=C(O)c1cccnc1SCC(=O)N1CCCCCC1,-,0,0,50µM,0,0
O=C(CSc1ccccn1)Nc1cccc([N+](=O)[O-])c1,?,19µM,0,11µM,0,0
C#CCOCCOCCOCCNc1nc(N2CCN(C(=O)CCCCCCCCCCNC(=O)[C@@H](CCSC)n3cc(CCO)nn3)CC2)nc(N2CCN(C(=O)CCCCCCCCCCNC(=O)[C@@H]([C@H](C)O)n3cc(C)nn3)CC2)n1,0,0,?,0[2.33 µM],0,0
Cc1nc(Nc2ccccc2F)c2oc3ccccc3c2n1,0,0,0,31.6µM,0,0
Cc1ccc(C(=O)Nc2ccc(N3CCN(S(C)(=O)=O)CC3)cc2)cc1C,0,0,0,0,0,0
N#Cc1c(-c2ccc(Cl)cc2)cc(-c2ccccc2)nc1SCC(=O)O,0,?,56µM,?,0,0
COc1cccc(N2C(=O)C(O)=C(C(C)=O)C2c2ccc(OC)c(OC)c2)c1 (stereo not drawn),0,0,?,?,0,?
O=C(Nc1ccc2ncccc2c1)c1ccccc1Cl,0,0,0,10µM,0,0
COc1ccc(N2CCN(C(=O)c3cc(-c4cc(OC)ccc4OC)nc4ccccc34)CC2)cc1,0,0,11µM,25µM,?,35µM
Cc1cccc(NC(=O)CN2C(=S)NC(C)(C)CC2C)c1 (stereo not drawn),0,0,0,20µM,0,0
COC(=O)C1CCN(C(=O)c2ccc(OC3CCN(Cc4ccccn4)CC3)cc2)CC1,0,0,0,0,0,?
CCOc1cccc(-c2nnc3sc(-c4cc(OC)c(OC)c(OC)c4)nn23)c1,0,0,0,79µM,0,0
NC(=O)c1nn2c(C(F)(F)F)cc(-c3ccc(Br)cc3)nc2c1Cl,-,-,0,0,0,0
C=CCc1ccccc1OC[C@H](O)CNC(C)C,-,-,-,0[21.5 µM],-,-
CCOC(=O)C1CCCN(c2c(NCCc3ccccc3)c(=O)c2=O)C1 (stereo not drawn),0,0,0,0,0,0
C#CCOCCOCCOCCNc1nc(N2CCN(C(=O)[C@H](CCCCN)n3cc(C(N)CO)nn3)CC2)nc(N2CCN(C(=O)[C@H](CCC(=O)O)n3cc(C(N)CC(C)C)nn3)CC2)n1 (stereo partly drawn),-,-,20µM,?,-,-
N#CC1=C(N)C(C#N)(C#N)[C@H](c2c(F)cccc2F)[C@H]2CC3(CC=C12)OCCO3,-,0,0,50µM,0,0
CC(=O)Nc1ccc(-c2nnc(SCc3ccc(C)cc3)n2C)cc1,0,0,0,5.01µM,0,0
COCc1nnc(NC(=O)c2cc(OC)c(OC)cc2[N+](=O)[O-])s1,0,30µM,0,0,?,0
O=C(Cc1ccc(F)cc1)Nc1ccc(S(=O)(=O)N2CCCC2)cc1,0,0,0,50.1µM,0,0
CCC(C)Sc1nc2c(c(=O)[nH]c(=O)n2C)n1Cc1ccccc1Cl (stereo not drawn),0,?,0,25µM,0,0
CCOc1ccc(NC(=O)Cn2cc(C(=O)C3CC3)c3ccccc32)cc1,0,0,0,0,0,0
COc1cccc(C(=O)Nc2c(C(=O)NC(C)(C)C)oc3ccccc23)c1,-,-,0,0,0,0
O=C(NNS(=O)(=O)c1ccccc1[N+](=O)[O-])c1ccc(F)cc1,0,0,0,-,0,0
COc1ccc(OC)c(-c2cc(C(=O)Nc3cnn(Cc4ccc(Cl)cc4Cl)c3)no2)c1,-,-,0,0,0,0
C/C(=N/NC(=O)CNC(=O)/C=C/c1ccco1)c1ccc(Cl)cc1,?,0,56.2µM,0,0,0
